Where “and” joins values, the source holds several entries; their conditions need not be identical. Equal entries are not always repeated. Records with an inconclusive call do not appear. Some compounds were tested as several samples or in several runs, with calls that do not always agree. Calls of active or inactive are those of the source. The call rests on the fitted dose curve; in most records, active means well fitted curve in the direction sought with a large enough effect; inconclusive means small, poorly fitted or top-dose-only effect, or another doubt; inactive means no such curve, though single readings can be large; an effect the other way counts as inactive or inconclusive.
Columns and labels:
[1] = target: Phospholipid hydroperoxide glutathione peroxidase GPX4 (Homo sapiens) (UniProt P36969); experiment: Primary qHTS Assay for Inhibitors of Recombinant Selenoprotein Glutathione Peroxidase 4 (GPX4) (AID 1845192); further: nearly all actives have a fitted effect of over 65% in size; further: potency means the concentration at half of the fitted maximal effect; on activity change, negative = inhibition: series mostly up to about 50 µM; on the % scale 0 is the no-effect control and ±100 the full control effect
Procedure, shortened: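 Steps: GPX4 plus compound, 30 min RT; add GR/GSH/NADPH master mix; start with cumene hydroperoxide; read 340/450 nm fluorescence at 0 and 15 min. Finals were 200 nM GPX4, 1 mM GSH, 0.5 mM CHP, 0.5 mM NADPH, 100 nM GR.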

[2] = target: Luciferin 4-monooxygenase (Photinus pyralis) (UniProt P08659); experiment: Primary firefly luciferase (FLuc) qHTS assay for identification of artifact compounds. (AID 1845220); further: nearly all actives have a fitted effect of over 60% in size;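 on activity change, negative = inhibition: series mostly up to about 54 µM; plate controls were DMSO vehicle for no effect and no enzyme for full effect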
Procedure, shortened: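 Titrated compounds were incubated 15 min at RT, protected from light, with luciferin and ATP at 10 uM; reaction started with 10 nM FLuc, luminescence imaged at 5 min, and concentration-response fitted by Hill equation.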

[3] = Primary fluorescence-based thiol-reactive (MSTI) qHTS assay for identification of artifact compounds. (AID 1845221); further: nearly all actives have a fitted effect of over 65% in size; further: potency means the concentration at half of the fitted maximal effect;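 on activity change, negative = thiol reactive: series mostly up to about 54 µM; thiol-reactive compounds lower the probe fluorescence signal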
Procedure, shortened: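 Curve-fitted percent inhibition (4-parameter Hill) derived from fluorescence, Ex 525/Em 598 nm, scaled with Acetyl-MSTI and MSTI; 1 h incubation at room temperature.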

[4] = system: Nanoluciferase (engineered Oplophorus gracilirostris luciferase); experiment: Primary Nanoluciferase (NLuc) qHTS assay for identification of artifact compounds. (AID 1845222);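 further: NLuc secreted into diluted conditioned medium of S16 cells; series mostly up to about 54 µM; 0% = DMSO and -100% = no enzyme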
Procedure, shortened: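 qHTS format, against NLuc in S16 cell-conditioned medium. Nano-Glo substrate 1:100 was added after 15 min at room temperature. Luminescence was taken after a further 5 min.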

[5] = Primary redox qHTS assay for identification of artifact compounds. (AID 1845223);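 further: 0% = DMSO and 100% = reference compound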
Procedure, shortened: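 Redox-cycling detection via DTT (250 uM final) oxidation coupled to Amplex Red (25 uM)/HRP (250 mU/mL) in HBSS. 15 min preincubation plus 30 min after DTT, room temperature. Ex/Em 525/598 nm; 4-parameter Hill fit against DMSO and 10 uM DA3003.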

Sequence of Phospholipid hydroperoxide glutathione peroxidase GPX4 (Homo sapiens) (P36969 whole entry, looked up): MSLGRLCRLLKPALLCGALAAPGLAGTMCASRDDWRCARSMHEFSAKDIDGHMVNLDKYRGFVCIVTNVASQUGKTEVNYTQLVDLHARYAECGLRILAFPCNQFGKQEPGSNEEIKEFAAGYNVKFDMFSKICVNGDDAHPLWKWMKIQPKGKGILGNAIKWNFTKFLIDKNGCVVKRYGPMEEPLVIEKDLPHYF

CC(=O)O[C@@H]1C[C@]2(C)[C@@]3(CCC4[C@@]5(C)CC[C@H](O[C@@H]6O[C@H](C(=O)O)[C@@H](O)[C@H](O[C@@H]7O[C@H](CO)[C@H](O)[C@H](O)[C@H]7O[C@@H]7O[C@@H](C)[C@H](O)[C@@H](O)[C@H]7O[C@@H]7OC[C@](O)(CO)[C@H]7O)[C@H]6O[C@@H]6O[C@H](CO)[C@H](O)[C@H](O)[C@H]6O)C(C)(C)C5CC[C@]42C)O[C@@H](O)[C@]12C3CC(C)(C)[C@@H](OC(=O)/C=C/c1ccc(O)c(O)c1)[C@@H]2OC(=O)/C=C/c1ccccc1 (stereo partly specified)
inactive: activity change, negative = inhibition [1] -12% [at 9.73 µM] | outcome [2] inactive [at 11.6 µM] | activity change, negative = thiol reactive [3] 97% [at 11.5 µM] | activity, negative = inhibition [4] 1.63% [at 11.6 µM]

CCC(C)/C=C(C)/C=C/C1=CC2=C(Cl)C(=O)C(C)(OC(C)=O)C(=O)C2=CN1CCCC(=O)O (stereo unspecified)
active: Potency [3] 0.367 µM
inactive: Potency [1] | Potency [2] | Potency [4]

Cc1c(-c2ccnn2C)cc(C(=O)NCc2ccc(S(C)(=O)=O)cn2)c(=O)n1-c1cccc(C(F)(F)F)c1
inactive: Potency [2] | Potency [3] | Potency [4]
inactive and 12.8 µM (active): Potency [1]

C=C1C(OC(C)=O)C(=O)C2C(C)(C)C(OC(C)=O)CCC2(C)C1CC(OC(C)=O)/C(C)=C/COC(C)=O (stereo unspecified)
inactive: Potency [1] | Potency [2] | Potency [3] | Potency [4]

COc1c(C(CC(C)C)OC(C)=O)ccc(Oc2c(O)cc(C)cc2/C=C/C(C)=O)c1C(=O)O (stereo unspecified)
active: Potency [3] 4.62 µM
inactive: Potency [1] | Potency [2] | Potency [4]

COc1ccc(C(=O)O[C@H]2CC(C)=CC[C@@]3(C)[C@@H](OC(C)=O)C[C@@](O)(C(C)C)[C@H]23)cc1
inactive: Potency [1] | Potency [2] | Potency [3] | Potency [4]

CCC[C@@H]1C[C@@H](C(=O)N[C@@H]([C@H]2O[C@H](SC)[C@H](OP(=O)(O)O)[C@@H](O)[C@H]2O)[C@H](C)Cl)N(C)C1
inactive: Potency [1] | Potency [2] | Potency [3] | Potency [4]

COCCN(C)Cc1ccc2nc3sc(C(=O)N(C)C4CCCCC4)cn3c2c1
inactive: Potency [1] | Potency [2] | Potency [3] | Potency [4]

C[C@@H]1O[C@@H](O[C@H]2[C@H](O[C@H]3CO[C@@H](O[C@H]4CC[C@@]5(C)C(CC[C@]6(C)C5CC[C@]57OC[C@@]8(CC[C@](C)(CO)CC85)[C@H](O)C[C@]76C)C4(C)C)[C@H](O[C@@H]4O[C@H](CO)[C@@H](O)[C@H](O)[C@H]4O)[C@H]3O)O[C@H](CO)[C@@H](O)[C@@H]2O)[C@H](O)[C@H](O)[C@H]1O (stereo partly specified)
inactive: Potency [1] | activity change, negative = inhibition [2] 0.85% [at 11.6 µM] | activity change, negative = thiol reactive [3] 26.5% [at 11.5 µM] | activity, negative = inhibition [4] -0.449% [at 11.6 µM]

CC(=O)O[C@H]1C[C@@H]2[C@]3(CC[C@]4(C)[C@@H](C5(C)CCC(C(C)(C)O)O5)[C@@H](O)C[C@@]24C)C[C@@]32CC[C@H](O[C@@H]3OC[C@@H](O)[C@H](O)[C@H]3O)C(C)(C)[C@H]12 (stereo partly specified)
inactive: Potency [1] | Potency [2] | Potency [3] | Potency [4]

CC1=C2C(=O)O[C@@H](c3ccoc3)[C@]2(C)CCC1
inactive: Potency [1] | Potency [2] | Potency [3] | Potency [4]

COc1ccc(C(OC2OC(CO)C(O)C(O)C2O)C(C)O)cc1 (stereo unspecified)
active: Potency [3] 14.7 µM
inactive: Potency [1] | Potency [2] | Potency [4]

C=CCc1ccc(O[C@@H]2O[C@H](CO[C@@H]3O[C@H](CO)[C@@H](O)[C@H](O)[C@H]3O)[C@@H](O)[C@H](O)[C@H]2O)c(O)c1
inactive: Potency [1] | Potency [2] | Potency [3] | Potency [4]

CC(C)C1=CCC(C)(O)C(OC2OC(CO)C(O)C(O)C2O)C1 (stereo unspecified)
active: Potency [3] 2.33 µM
inactive: Potency [1] | Potency [2] | Potency [4]

C[C@@H]1O[C@@H](O[C@H]2[C@H](O)[C@@H](O)[C@H](OC[C@H]3O[C@@H](OC(=O)[C@]45CCC(C)(C)C[C@H]4C4=CCC6[C@@]7(C)C[C@H](O)[C@H](O[C@@H]8O[C@H](CO)[C@@H](O)[C@H](O)[C@H]8O)[C@@](C)(C(=O)O)C7CC[C@@]6(C)[C@]4(C)CC5)[C@H](O[C@@H]4O[C@H](CO)[C@@H](O)[C@H](O)[C@H]4O)[C@@H](O)[C@@H]3O)O[C@@H]2CO)[C@H](O)[C@H](O)[C@H]1O (stereo partly specified)
inactive: activity change, negative = inhibition [1] 0.162% [at 9.73 µM] | outcome [2] inactive [at 11.6 µM] | activity change, negative = thiol reactive [3] 1.9% [at 11.5 µM] | activity, negative = inhibition [4] 4.14% [at 11.6 µM]

CCNC(=O)[C@@H]1CCCN1C(=O)[C@H](CCCN=C(N)N)NC(=O)[C@H](CC(C)C)NC(=O)[C@@H](C)NC(=O)[C@H](Cc1ccc(O)cc1)NC(=O)[C@H](CO)NC(=O)[C@H](Cc1c[nH]c2ccccc12)NC(=O)[C@H](Cc1cnc[nH]1)NC(=O)[C@@H]1CCC(=O)N1
inactive: Potency [1] | Potency [2] | Potency [3] | Potency [4]

CO[C@@]12CC3[C@@H]([C@@H](O)[C@@H](OC(C)=O)C4[C@](C)(COC(C)=O)CCC[C@]34C)[C@@H](C)C1=CC(=O)O2 (stereo partly specified)
inactive: Potency [1] | Potency [2] | Potency [3] | Potency [4]

C[C@@H]1O[C@@H](O[C@H]2[C@H](O[C@H]3CC[C@@]4(C)C(CC[C@]5(C)C4CC=C4C6CC(C)(C)CC[C@]6(C(=O)O[C@@H]6O[C@H](CO[C@@H]7O[C@H](CO)[C@@H](O[C@@H]8O[C@@H](C)[C@H](O)[C@@H](O)[C@H]8O)[C@H](O)[C@H]7O)[C@@H](O)[C@H](O)[C@H]6O)CC[C@]45C)[C@]3(C)CO)OC[C@H](O)[C@@H]2O)[C@H](O)[C@H](O)[C@H]1O (stereo partly specified)
inactive: activity change, negative = inhibition [1] -7.52% [at 9.73 µM] | outcome [2] inactive [at 11.6 µM] | activity change, negative = thiol reactive [3] 181% [at 11.5 µM] | activity, negative = inhibition [4] 0.304% [at 11.6 µM]

CC(NCc1ccc(OCc2cccc(F)c2)cc1)C(N)=O (stereo unspecified)
inactive: Potency [1] | Potency [2] | Potency [3] | Potency [4]

Nc1ccn([C@@H]2C(F)=C(CO)[C@@H](O)[C@H]2O)c(=O)n1
inactive: Potency [1] | Potency [2] | Potency [3] | Potency [4]

C=CC(C)(C)O[C@@H]1O[C@H](CO[C@@H]2OC[C@](O)(CO)[C@H]2O)[C@@H](O)[C@H](O)[C@H]1O
inactive: Potency [1] | Potency [2] | Potency [3] | Potency [4]

OCc1ccccc1O[C@@H]1O[C@H](CO)[C@@H](O)[C@H](O)[C@H]1O
active: Potency [3] 23.8 µM
inactive: Potency [1] | Potency [2] | Potency [4]

CC1(C)C[C@H]2C3=CCC4[C@@]5(C)CC[C@H](O[C@H]6O[C@H](C(=O)O)[C@@H](O)[C@H](O)[C@H]6O[C@H]6O[C@H](CO)[C@@H](O)[C@H](O)[C@H]6O[C@@H]6O[C@H](CO)[C@@H](O)[C@H](O)[C@H]6O)[C@](C)(CO)C5CC[C@@]4(C)[C@]3(C)CC[C@@]2(C)[C@H](O[C@@H]2OC[C@H](O)[C@H](OC3O[C@H](CO)[C@@H](O)[C@H](O)[C@H]3O)[C@H]2O)[C@@H]1O (stereo partly specified)
inactive: outcome [1] inactive [at 9.73 µM] | outcome [2] inactive [at 11.6 µM] | activity change, negative = thiol reactive [3] 48.1% [at 11.5 µM] | activity, negative = inhibition [4] 4.18% [at 11.6 µM]

C=C1CC[C@H]2[C@@](C)(CCC(O)[C@@]2(C)CO)[C@@H]1C/C=C(/C(=O)O)C(O)CO (stereo partly specified)
inactive: Potency [1] | Potency [2] | Potency [4]
active: Potency [3] 6.56 µM

COc1c(C)c2c(c(O)c1C/C=C(\C)CC/C=C(\C)CCC(=O)O)C(=O)OC2
inactive: Potency [1] | Potency [2] | Potency [3] | Potency [4]

CC(CCC1(O)OC2CC3C4CCC5CC(O[C@@H]6O[C@H](CO)[C@@H](O)[C@H](O)[C@H]6O[C@@H]6OC[C@@H](O)[C@H](O)[C@H]6O)C(O)CC5(C)C4CCC3(C)C2C1C)CO[C@@H]1O[C@H](CO)[C@@H](O)[C@H](O)[C@H]1O (stereo partly specified)
inactive: Potency [1] | activity change, negative = inhibition [2] 1.24% [at 11.6 µM] | activity change, negative = thiol reactive [3] -13.7% [at 11.5 µM] | activity, negative = inhibition [4] 4.39% [at 11.6 µM]

CCCn1cnc2c(NCc3ccccc3)nc(N[C@H](CC)CO)nc21
inactive: Potency [1] | Potency [2] | Potency [3] | Potency [4]

CCCCN(CCCC)C(=O)CN1C[C@H](c2ccc3c(c2)OCO3)[C@@H](C(=O)O)[C@@H]1c1ccc(OC)cc1
inactive: Potency [1] | Potency [2] | Potency [3] | Potency [4]

CC1CC(=O)C2=C(O1)OC1(C)CCC3C(C)(C)C=CC(=O)C3(C)C1C2 (stereo unspecified)
inactive: Potency [1] | Potency [2] | Potency [4]
active: Potency [3] 7.36 µM

O=c1ccn([C@@H]2O[C@H](CO)[C@@H](O)[C@H]2O)c(=O)[nH]1
inactive: Potency [1] | Potency [2] | Potency [3] | Potency [4]

C=C/C=C/[C@@H]1OC[C@H](/C=C/C=C/C)[C@H]1O
inactive: Potency [1] | Potency [2] | Potency [3] | Potency [4]

CC1(C)CC[C@]2(C(=O)O)CC[C@]3(C)C(=CCC4[C@@]5(C)CC[C@H](O[C@@H]6O[C@H](C(=O)O)[C@@H](O)[C@H](O)[C@H]6O)C(C)(CO)C5CC[C@]43C)C2C1 (stereo partly specified)
inactive: Potency [1] | Potency [2] | Potency [3] | Potency [4]

CC(C)c1cc2c(c(O)c1O[C@@H]1O[C@H](CO)[C@@H](O)[C@H](O)[C@H]1O)CC1(O)CCC(O)C(C)(C)C1CC2 (stereo partly specified)
active: Potency [3] 9.22 µM
inactive: Potency [1] | Potency [2] | Potency [4]

CC(=O)OC1C=C(C(=O)O)C2(CO)CCC(C)C(C)(CCc3ccoc3)C2C1 (stereo unspecified)
inactive: Potency [1] | Potency [2] | Potency [3] | Potency [4]

CCn1nnnc1NCc1ccc(C(C)C)cc1
inactive: Potency [1] | Potency [2] | Potency [3] | Potency [4] | Potency [5]

Cc1ccc(C(=O)Nc2ccc(Oc3cc4cnn(C)c4cc3-c3cn[nH]c3)c(F)c2)c(=O)n1-c1ccc(F)cc1
inactive: Potency [1] | Potency [2] | Potency [3] | Potency [4] | Potency [5]

C[C@@H]1O[C@@H](OC[C@H]2O[C@@H](OCC3CCC4CC3C4(C)C)[C@H](O)[C@@H](O)[C@@H]2O)[C@H](O)[C@H](O)[C@H]1O (stereo partly specified)
inactive: Potency [1] | Potency [2] | Potency [4] | Potency [5]
active: Potency [3] 11.6 µM

Reference: PubChem BioAssay (NCATS)
